Assay results taken from PubChem BioAssay (NCATS).
Inconclusive results are not listed. Values without a mark were called inactive. Calls of active or inactive are those of the source. Calls follow the shape of the dose curve; as a rule, active = well fitted inhibition curve with a large enough effect; inconclusive = small, poorly fitted or top-dose-only effect; inactive = flat fitted curve, though single readings scatter.

Molecular target: Calcium and integrin-binding protein 1 (Homo sapiens) (UniProt Q99828)
Test: Primary qHTS for Identification of Calcium Integrin Binding Protein 1 (CIB1) Competitor (AID 1508620); also: top concentration of the series differs between compounds
Settings: CIB1-GST / FITC-alphaIIb peptide fluorescence polarization; series mostly up to 57.7 µM; activity change, negative = inhibition: at the top concentration
Procedure, shortened: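 Fluorescence polarization competition: GST-tagged CIB1 (1 uM final) preincubated with compound 15 min at room temperature, then FITC-labelled alphaIIb peptide (100 nM final) added. After 15 min at room temperature, polarization read at Ex 480/Em 540.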
% is scaled to controls: 0 for no effect and ±100 for the full control effect.

Sequence of Calcium and integrin-binding protein 1 (Homo sapiens) (Q99828 whole entry, looked up): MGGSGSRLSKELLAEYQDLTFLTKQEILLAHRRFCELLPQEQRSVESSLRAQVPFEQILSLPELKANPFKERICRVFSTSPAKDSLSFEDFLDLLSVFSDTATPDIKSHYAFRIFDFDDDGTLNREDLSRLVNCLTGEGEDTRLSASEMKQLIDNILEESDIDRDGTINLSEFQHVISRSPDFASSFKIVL

Row | Structure (SMILES) | activity change, negative = inhibition | Potency
1 | CC(=O)OC(CSC1CCC(=O)OC(C)CCC(=O)C1)C(=O)O (centres undefined) | -0.294% | 
2 | COC(=O)C1=COC(O[C@@H]2O[C@H](CO)[C@@H](O)[C@H](O)[C@H]2O)/C(=C\COC(=O)c2ccc(OC3OC(CO)C(O)C(O)C3O)c(OC)c2)C1CC(=O)OCCc1ccc(O)cc1 (some centres undefined) | -3.12% [at 30.2 µM] | 
3 | C=CC1C(O[C@@H]2O[C@H](CO)[C@@H](O)[C@H](O)[C@H]2O)OC=C(C(=O)OC)C1Cc1nccc2c1[nH]c1ccccc12 (some centres undefined) | -4.67% | 
4 | CC1CC(=O)C2=C(O1)OC1(C)CCC3C(C)(C)C=CC(=O)C3(C)C1C2 (centres undefined) | -1.35% | 
5 | CC(C)=CCCC1(C)Oc2cc3c(c4c2C2C(O4)C(C)(O)CCC21)CN(C(CCC(=O)O)C(=O)O)C3=O (centres undefined) | -8.15% | 
6 | C[C@@H]1O[C@@H](O[C@H]2[C@H](O)[C@@H](C(=O)O)O[C@@H](O[C@H]3CC[C@@]4(C)C(CC[C@]5(C)C4CC=C4C6CC(C)(C)CC[C@]6(C(=O)O)CC[C@]45C)C3(C)C)[C@@H]2O[C@@H]2O[C@H](CO)[C@@H](O)[C@H](O)[C@H]2O)[C@H](O)[C@H](O)[C@H]1O (some centres undefined) | 2.54% [at 30.2 µM] | 
7 | COc1ccccc1-n1c(SCC(=O)Nc2nc3ccc(C)cc3s2)nc2c(c1=O)SCC2 | 0.583% | 
8 | C[C@@H]1O[C@@H](O[C@@H]2[C@@H](O)[C@H](O[C@@H]3[C@@H](O)[C@@H](O)[C@H](O[C@H]4[C@H](OC(=O)[C@]56CCC(C)(C)C[C@H]5C5=CCC7[C@@]8(C)C[C@H](O)[C@H](O[C@@H]9O[C@H](C(=O)O)[C@@H](O)[C@H](O)[C@H]9O)[C@@](C)(CO)C8[C@H](O)C[C@@]7(C)[C@]5(C)CC6)OC[C@H](O)[C@@H]4O)O[C@H]3C)OC[C@H]2O)[C@H](O)[C@H](O)[C@H]1O (some centres undefined) | 3.71% [at 12.4 µM] | 
9 | COc1cc(N2CCC(O)CC2)ccc1Nc1cc(Nc2ccccc2S(=O)(=O)C(C)C)c2cc[nH]c2n1 |  | inactive
10 | O=C(O[C@H]1[C@@H]2C=CO[C@@H](O[C@@H]3O[C@H](CO)[C@@H](O)[C@H](O)[C@H]3O)[C@@H]2[C@@]2(CO)O[C@@H]12)c1ccc(O)cc1 | 5.41% | 
11 | OC1COC(OCC2OC(OCCc3ccccc3)C(O)C(O)C2O)C(O)C1O (centres undefined) | 1.11% | 
12 | CN1C(=O)c2ccccc2-n2c(nc3ccccc3c2=O)[C@@]12O[C@H]2c1ccccc1 | -7.65% | 
13 | COC(=O)[C@H](OC(C)=O)[C@H]1C(C)(C)C(=O)[C@H]2CC3=C4CC(=O)O[C@@H](c5ccoc5)[C@]4(C)CCC3[C@@]1(C)C2=O (some centres undefined) | -2.09% | 
14 | COC(=O)C1C(c2ccc(O)cc2)C(C(=O)OC)C1c1ccc(O)cc1 (centres undefined) | 1.64% | 
15 | COc1ccc(C(=O)O[C@H]2CC(C)=CC[C@@]3(C)[C@@H](OC(C)=O)C[C@@](O)(C(C)C)[C@H]23)cc1 | -4.92% | 
16 | CCC(=O)O[C@]1(C(=O)CCl)[C@@H](C)C[C@H]2[C@@H]3C[C@H](F)C4=CC(=O)C=C[C@]4(C)[C@@]3(F)[C@@H](O)C[C@@]21C | 0.348% [at 114 µM] | 
17 | CC1CCC2C(C(=O)O)=CC3CC(C)(C)CC132 (centres undefined) | -6.95% [at 114 µM] | 
18 | C[C@H]1[C@H](C)CC[C@]2(C(=O)O)CC[C@]3(C(=O)O)C(=CCC4[C@@]5(C)CC[C@H](O[C@@H]6O[C@H](C)[C@@H](O)[C@H](O)[C@H]6O)C(C)(C)C5CC[C@]43C)[C@H]12 (some centres undefined) | 2.39% [at 30.2 µM] | 
19 | C=C1CC/C=C(/CO)C(=O)C[C@@H]2[C@@H]1CC2(C)C | 1.08% [at 114 µM] | 
20 | Cc1cccc(-c2[nH]c(CNc3ccccc3F)nc2-c2ccc3ncnn3c2)n1 | -5.2% [at 114 µM] | 

Row | Structure (SMILES) | activity change, negative = inhibition | Potency
21 | COC(=O)C1(Cc2ccc(O)cc2)OC(=O)C(OC)=C1c1ccc(O)cc1 (centres undefined) | 0.509% | 
22 | Cc1nn(C)c2c1C(c1ccc(C(F)(F)F)cc1)C(C#N)=C(N)O2 (centres undefined) |  | inactive
23 | C[C@@H]1CC[C@]2(C(=O)O[C@@H]3O[C@H](CO)[C@@H](O)[C@H](O)[C@H]3O)CC[C@]3(C)C(=CCC4[C@@]5(C)C[C@@H](O)[C@H](O)C(C)(C)C5CC[C@]43C)C2[C@]1(C)O (some centres undefined) | 0.644% [at 30.2 µM] | 
24 | Cc1c(N2C(=O)c3ccc(C(=O)O)cc3C2=O)c(=O)n(-c2ccccc2)n1C | -0.813% [at 114 µM] | 
25 | COc1cccc(-c2ccc([C@@H](Oc3cc(-c4ccc(C[C@H](N)C(=O)O)cc4)nc(N)n3)C(F)(F)F)cc2)c1 | 4.53% [at 114 µM] | 
26 | C/C=C1\[C@H](O[C@@H]2O[C@H](CO)[C@@H](O)[C@H](O)[C@H]2O)OC=C(C(=O)OC)[C@H]1CC(=O)OC | 2.15% | 
27 | CCC(C)/C=C(C)/C=C/C1=CC2=C(Cl)C(=O)C(C)(OC(C)=O)C(=O)C2=CN1CCCC(=O)O (centres undefined) | -8.58% | 
28 | CC(C(=O)O)C1CCC2(C)C3C(=O)C=C4C(CCC(=O)C4(C)C)C3(C)CCC12C (centres undefined) | 1.56% | 
29 | CC1(O)CCC2C(C(=O)O)=COC(OC3OC(CO)C(O)C(O)C3OC(=O)/C=C/c3ccc(O)cc3)C21 (centres undefined) | -3.85% | 
30 | Nc1ccn([C@@H]2C(F)=C(CO)[C@@H](O)[C@H]2O)c(=O)n1 |  | inactive
31 | CC(=O)O[C@H]1CC[C@@]2(CI)C(=CC[C@@H]3[C@@H]2CC[C@]2(C)[C@@H]([C@H](C)CCCC(C)C)CC[C@@H]32)C1 | 2.02% [at 30.2 µM] | 
32 | C[C@H]1[C@H](C)CC[C@]2(C(=O)O[C@@H]3O[C@H](CO)[C@@H](O)[C@H](O)[C@H]3O)CC[C@]3(C(=O)O)C(=CCC4[C@@]5(C)CC[C@H](O[C@@H]6O[C@H](CO)[C@@H](O)[C@H](O)[C@H]6O)C(C)(C)C5CC[C@]43C)[C@H]12 (some centres undefined) | 2.03% [at 30.2 µM] | 
33 | CC1=CC(=O)CC(C)(CO[C@@H]2O[C@H](CO)[C@@H](O)[C@H](O)[C@H]2O)C1(O)/C=C/C(C)=C/C(=O)O (some centres undefined) | 1.4% | 
34 | CC(=O)OCCC(C)CCC1C(C)(O)CCC2C(C)(C)CCCC21C (centres undefined) | 2.18% | 
35 | C[C@@H]1C(=O)O[C@H]2[C@H]1CC[C@@]1(C)C(=O)C=C[C@](C)(O)[C@H]21 | 2.36% [at 114 µM] | 
36 | C=C(C)[C@@H]1CC[C@](C)(O)[C@@H](OC(=O)c2ccccc2)C1 | 1.43% [at 114 µM] | 
37 | CCOC(=O)c1ccc(N(C)c2csc(-c3ccccc3)n2)cc1 | 0.302% [at 114 µM] | 
38 | CCn1nnnc1NCc1ccc(C(C)C)cc1 | 1.25% [at 114 µM] | 
39 | CCC(=O)N[C@@H]1Cc2ccccc2[C@H](c2ccccc2)C1 | -7.85% [at 114 µM] | 
